{"source": "PubChem BioAssay (EPA / NIEHS)", "note": "Where “and” joins values, the source holds several entries; their conditions need not be identical. Equal entries are not always repeated. Inconclusive results are not listed. Some compounds were tested as several samples or in several runs, with calls that do not always agree. Calls of active or inactive are those of the source. Rule for the calls: active = hit-call score of the fitted dose curve at least 0.9, where 1 is the maximum; inconclusive = response in the unintended direction; inactive = score below 0.9.", "data": [{"assay": "TOX21_p53_BLA_p5_viability: Viability Assessment in the Tox21 HCT-116 p53 Agonism Beta-lactamase Assay, Phase 5 (AID 2283600)", "description": "TOX21_p53_BLA_p5 is a cell-based, single-readout assay that uses HCT116, a human intestinal cell line, […] in a 1536-well plate.TOX21_p53_BLA_p5_viability is an assay readout measuring cellular ATP content and detected with CellTiter-Glo Luciferase-coupled ATP quantitation.TOX21_p53_BLA_p5_viability used a type of viability reporter where loss-of-signal activity can be used to understand changes in the cell viability. Furthermore, this assay endpoint can be referred to as a secondary readout, because this assay has produced multiple assay endpoints where this one serves a viability function. To generalize the intended target to other relatable targets, this assay endpoint is annotated to the cell cycle intended target family, where the subfamily is cytotoxicity.\nThawing Method: Place 14 mL of pre-warmed thaw medium into a 15 mL of conical tub. Remove the vial of cells to be thawed from liquid nitrogen and thaw rapidly by placing at 37C in a water bath with gentle agitation for 1-2 minutes. Decontaminate the vial by wiping with 70% ethanol before opening in a biological safety cabinet. Transfer the vial contents drop-wise into 14 mL of thaw medium in a sterile 15-mL conical tub. Centrifuge cells at 900 rpm for 4 minutes and resuspend in thaw medium. Transfer contents to the T75 tissue culture flask containing Thaw Medium and place flask in a humidified 37C/5% CO2 incubator. Switch to growth medium at first passage.Propagation Method: Aspirate medium, rinse once in DPBS, add 0.25% Trypsin/EDTA and swirl to coat the cell evenly. Add an equal volume of Growth Medium to inactivate Trypsin after 2-3 minutes incubation at 37C. Centrifuge cells at 900 rpm for 4 minutes and resuspend in growth medium. Cell should be passage or fed at least twice a week.Assay Protocol: Harvest cells from culture in growth medium and resuspend in assay medium. 2.2 Dispense 4000 cells/5 uL/well into 1536-well black/clear bottom plates using a Multidrop dispenser. After the cells were incubated at 37C for 5 hours, 23 nL of compounds dissolved in DMSO were transferred to the assay plate by a PinTool resulting in a 217-fold dilution. Incubate the plates for 16 hours at 37C, 5% CO2. Add 1 uL of 6X LiveBLAzer FRET B/G (CCF4-AM) Substrate Mixture to each well using a BioRAPTR dispenser and incubate the plates at room temperature for 2 hours. Measure fluorescence intensity at 460 and 530 nm emission and 405 nm excitation by an Envision detector. Data is expressed as the ratio of 460nm/530nm emissions. Add 4 uL of Cell-titer Glo to each well using BioRAPTR and incubate the plates at room temperature for […]. For cell viability readout that measures cytotoxicity, 4 ul/well of CellTiter-Glo reagent was added into the assay plates using a Flying Reagent Dispenser. After 30 min incubation at room temperature, the luminescence intensity in the plates was measured using a ViewLux plate reader.", "values": [{"smiles": "c1ccc2cc3c(ccc4ccccc43)cc2c1", "outcome": "inactive"}, {"smiles": "COC(=O)CCCCC(=O)OC", "outcome": "inactive"}, {"smiles": "CC1=C(/C=C/C(C)=C/C=C/C(C)=C/C(=O)O)C(C)(C)CCC1", "outcome": "inactive"}, {"smiles": "CCN(CC)CCNc1ccc(CNC=O)c2sc3ccc(OC)cc3c(=O)c12", "outcome": "inactive"}, {"smiles": "C[C@@H]1C[C@H]2[C@@H]3CCC4=CC(=O)C=C[C@]4(C)[C@@]3(F)[C@@H](O)C[C@]2(C)[C@@]1(O)C(=O)COP(=O)(O)O", "outcome": "inactive"}, {"smiles": "CCc1nn(C2CCCCC2)c2cc(C3(C#N)CCC(C(=O)O)CC3)ccc12", "note": "(stereo not given)", "outcome": "inactive"}, {"smiles": "CC#C[C@]1(O)CC[C@H]2[C@@H]3CCC4=CC(=O)CCC4=C3[C@@H](c3ccc(N(C)C)cc3)C[C@@]21C", "outcome": "inactive"}, {"smiles": "Nc1cccc2c(N)cccc12", "outcome": "inactive"}, {"smiles": "c1ccc2c(c1)Cc1ccccc1-2", "outcome": "inactive"}, {"smiles": "Cc1cc(CCN2CCN(c3nsc4ccccc34)CC2)cc2c1NC(=O)CC2(C)C", "outcome": "inactive"}, {"smiles": "CC(=O)NC1(c2cccc(F)c2)CCN(CC[C@@]2(c3ccc(Cl)c(Cl)c3)CN(c3ccccc3)C(=O)CO2)CC1", "AC50": "60.3 µM (active)"}, {"smiles": "Cc1ccc(S(=O)(=O)O)c(C)c1", "outcome": "inactive"}, {"smiles": "CC(C)(C)CC(C)(C)c1ccc(O)c(-n2nc3ccccc3n2)c1", "outcome": "inactive"}, {"smiles": "CCCCC(CC)COC(=O)CCCCC(=O)OCc1ccccc1", "note": "(stereo not given)", "outcome": "inactive"}, {"smiles": "CCCCCCCCCCCCN1CCCC1=O", "AC50": "45.3 µM (active)"}, {"smiles": "CC[C@H](c1ccc(O)cc1)[C@@H](CC)c1ccc(O)cc1", "outcome": "inactive", "AC50": "75.7 µM (active)"}, {"smiles": "CCCCC(CC)COC(=O)CCCCC(=O)OCC(CC)CCCC", "note": "(stereo not given)", "outcome": "inactive"}, {"smiles": "CC(O)CO", "note": "(stereo not given)", "outcome": "inactive"}, {"smiles": "CCCCCCCC(=O)O", "outcome": "inactive"}, {"smiles": "CC(C)(C)c1cc(C(C)(C)C)c(O)c(C(C)(C)C)c1", "outcome": "inactive"}, {"smiles": "Cc1oc(-c2ccccc2)nc1CCOc1ccc(C[C@H](Nc2ccccc2C(=O)c2ccccc2)C(=O)O)cc1", "AC50": "15.5 µM (active)"}, {"smiles": "CCc1ccc(CCOc2ccc(CC3SC(=O)NC3=O)cc2)nc1", "note": "(stereo not given)", "outcome": "inactive"}, {"smiles": "ClC1=C(Cl)C(Cl)(Cl)C(Cl)=C1Cl", "outcome": "inactive"}, {"smiles": "Oc1cc2ccccc2c2ccccc12", "AC50": "13.3 µM (active)"}, {"smiles": "CC(C)(C)c1cccc(C(C)(C)C)c1O", "outcome": "inactive"}, {"smiles": "OC1CCCCC1", "outcome": "inactive"}, {"smiles": "CCCCCCCCCCCCCC[N+](C)(C)C", "outcome": "inactive", "AC50": "76.6 µM (active) and 45.3 µM (active)"}, {"smiles": "CCCCCCC(=O)O", "outcome": "inactive"}, {"smiles": "NC(=O)N1C(=O)C(C(=O)c2cc(Cl)cs2)c2cc(F)c(Cl)cc21", "note": "(stereo not given)", "outcome": "inactive"}, {"smiles": "CCCOC(=O)c1ccc(O)cc1", "outcome": "inactive"}, {"smiles": "CN1CCN(c2ccccc2/C=C2\\SCCN(c3ccc(Cl)c(Cl)c3)C2=O)CC1", "AC50": "83.7 µM (active)"}, {"smiles": "O=C(OCCOCCOC(=O)c1ccccc1)c1ccccc1", "outcome": "inactive"}, {"smiles": "CC(C)(C)c1ccc(O)c(C(C)(C)C)c1", "outcome": "inactive", "AC50": "42.7 µM (active)"}, {"smiles": "OCCC(F)(F)C(F)(F)C(F)(F)C(F)(F)C(F)(F)C(F)(F)C(F)(F)C(F)(F)F", "outcome": "inactive"}, {"smiles": "N#C[C@@H]1CC(F)(F)CN1C(=O)CNC1CC2CCC(C1)N2c1ncccn1", "note": "(stereo not given in full)", "outcome": "inactive"}, {"smiles": "CCC(C)(C)C1CCC(O)CC1", "note": "(stereo not given)", "outcome": "inactive"}, {"smiles": "CCCCOCCO", "outcome": "inactive"}]}]}
